{
  "source": "PubChem BioAssay AID1850",
  "about": "(Southern Research Specialized Biocontainment Screening …, 2009)",
  "note": "About 1,000 (0.32%) of roughly 310,000 compounds were called active. The rule behind the calls is not given here. A selection follows. Measured potencies and affinities stand elsewhere.",
  "data": [
    {"assay": "Inhibition of PhoP regulon, Salmonella typhi GFP reporter cells, confirmation, 4 h (AID 1850);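 note: 0% = induced wells with vehicle and 100% = uninduced wells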", "settings": "Salmonella Typhi PhoP-promoter GFP reporter, fluorescence, at 50 µM, hits give high values", "values": [
      {"compound": "Clc1ccc(C[n+]2cc(-c3ccccc3)n3c2CCC3)cc1Cl", "inhibition": "-4.76% (inactive)"},
      {"compound": "Clc1ccc(-c2c[n+](Cc3ccc(Br)cc3)c3n2CCCCC3)cc1", "inhibition": "4.54% (inactive)"},
      {"compound": "Cc1ccc(-c2c[n+](Cc3cccc(Cl)c3)c3n2CCC3)cc1", "inhibition": "9.09% (inactive)"},
      {"compound": "Cc1ccc(C[n+]2cc(-c3ccc(Cl)cc3)n3c2CCC3)cc1", "inhibition": "8.21% (inactive)"},
      {"compound": "COc1ccc(NC(=S)NC(C)C(c2ccccc2)N2CCOCC2)cc1", "note": "(configuration not stated)", "inhibition": "-8.71% (inactive)"},
      {"compound": "O=C(CNC(=O)Cc1ccc(Cl)cc1)NCC(=O)N1CCCCC1", "inhibition": "-7.52% (inactive)"},
      {"compound": "CC(=O)Nc1c(S(=O)(=O)c2ccccc2)c2nc3ccccc3nc2n1Cc1ccccc1", "inhibition": "-2.36% (inactive)"},
      {"compound": "CCOC(=O)c1c(NS(=O)(=O)c2ccccc2)n(CCCOC)c2nc3ccccc3nc12", "inhibition": "-3.68% (inactive)"},
      {"compound": "CCCCCn1c(NC(=O)c2ccco2)c(S(=O)(=O)c2ccc(C)cc2)c2nc3ccccc3nc21", "inhibition": "-3.82% (inactive)"},
      {"compound": "CCC(=O)Nc1c(C#N)c2nc3ccccc3nc2n1C1CCCCC1", "inhibition": "0.26% (inactive)"},
      {"compound": "Nc1c(S(=O)(=O)c2ccccc2)c2nc3ccccc3nc2n1C1CC1", "inhibition": "0.22% (inactive)"},
      {"compound": "CCCCn1c(NS(=O)(=O)c2ccc(C)cc2)c(C(=O)OCC)c2nc3ccccc3nc21", "inhibition": "-4.9% (inactive)"},
      {"compound": "C=CCn1c(NC(=O)c2ccc(Br)o2)c(S(=O)(=O)c2ccccc2)c2nc3ccccc3nc21", "inhibition": "21.1% (inactive)"},
      {"compound": "CCCCn1c(N)c(S(=O)(=O)c2ccc(C)cc2)c2nc3ccccc3nc21", "inhibition": "-6.91% (inactive)"},
      {"compound": "CCOC(=O)c1c(C(=O)OCC)c(C)n(Cc2cc(OC)c(OC)c(OC)c2)c1C", "inhibition": "-2.04% (inactive)"},
      {"compound": "COc1ccc(C(=O)N/N=C/c2c(C)nn(-c3ccccc3)c2OC)cc1", "inhibition": "-1.74% (inactive)"},
      {"compound": "CCn1c(SCC(=O)NCc2ccccc2)nnc1C(CO)NC(=O)c1ccccc1", "note": "(configuration not stated)", "inhibition": "-10.3% (inactive)"},
      {"compound": "CCC(=O)c1ccc(N2CCN(C(=O)Cc3ccccc3)CC2)c(F)c1", "inhibition": "18.2% (inactive)"},
      {"compound": "CCOC(=O)c1c(N)nn(C(C)=O)c1-c1ccccc1", "inhibition": "-5.98% (inactive)"},
      {"compound": "Cc1ccccc1OCC(=O)Nc1nnc(COc2ccccc2)s1", "inhibition": "-8.87% (inactive)"},
      {"compound": "CCCCn1c(SCC(=O)Nc2nnc(CC)s2)nc2ccccc2c1=O", "inhibition": "-4.64% (inactive)"},
      {"compound": "O=C(N/N=C\\c1ccc(Cl)s1)c1ccc(Cn2cccn2)o1", "inhibition": "-13.9% (inactive)"},
      {"compound": "C=C(C)c1cccc(C(C)(C)NC(=O)NCCCN2CCCC2=O)c1", "inhibition": "-0.97% (inactive)"},
      {"compound": "Cc1noc(C)c1CSCC(=O)N1CCN(c2ccc([N+](=O)[O-])cc2)CC1", "inhibition": "2.46% (inactive)"},
      {"compound": "CCCCn1c(NC(=O)c2ccc(Br)o2)c(S(=O)(=O)c2ccccc2)c2nc3ccccc3nc21", "inhibition": "-28% (inactive)"},
      {"compound": "Cc1ccc(S(=O)(=O)c2c(N)n(CCCO)c3nc4ccccc4nc23)cc1", "inhibition": "0.68% (inactive)"},
      {"compound": "CCc1ccc(C(=O)/C=C/c2ccc([N+](=O)[O-])o2)cc1", "inhibition": "-7.72% (inactive)"},
      {"compound": "O=[N+]([O-])c1ccc(/C=[N+](\\[O-])[C@@H]2CCCC[C@@H]2/[N+]([O-])=C/c2ccc([N+](=O)[O-])o2)o1", "inhibition": "7.15% (inactive)"},
      {"compound": "O=c1oc2cc(S(=O)(=O)NCCCO)ccc2c2ccc(S(=O)(=O)NCCCO)cc12", "inhibition": "0.32% (inactive)"},
      {"compound": "Cc1cccc(NC(=O)c2cc3ccccc3o2)c1", "inhibition": "-8.7% (inactive)"},
      {"compound": "O=C(Nc1ccccc1)c1cc2ccccc2o1", "inhibition": "21.6% (inactive)"},
      {"compound": "COc1ccc(Nc2cc(Nc3cc(OC)c(OC)c(OC)c3)ncn2)cc1", "inhibition": "10.6% (inactive)"},
      {"compound": "Cc1ccc(NC(=O)CS(=O)CC(=O)Nc2ccc(N3CCOCC3)cc2)cc1Cl", "note": "(configuration not stated)", "inhibition": "12.6% (inactive)"},
      {"compound": "CC(C(=O)c1ccc(-c2ccccc2)cc1)[n+]1cccc(C(N)=O)c1", "note": "(configuration not stated)", "inhibition": "5.49% (inactive)"},
      {"compound": "CC(C(=O)c1ccc(Br)cc1)[n+]1cccc(NC(=O)c2ccccc2)c1", "note": "(configuration not stated)", "inhibition": "4.99% (inactive)"},
      {"compound": "CC(=O)C1=C(C)OC(N)=C(C#N)C1c1cccnc1", "note": "(configuration not stated)", "inhibition": "-13.9% (inactive)"},
      {"compound": "CCOC(=O)C1=C(c2ccccc2)OC(N)=C(C#N)C1c1cccnc1", "note": "(configuration not stated)", "inhibition": "9.75% (inactive)"},
      {"compound": "CCC(C)(C)n1nnnc1C(c1cc2cc(C)cc(C)c2[nH]c1=O)N1CCN(C(=O)c2ccco2)CC1", "note": "(configuration not stated)", "inhibition": "8.8% (inactive)"},
      {"compound": "COc1ccccc1C1/C(=C(\\O)c2ccc3c(c2)OCCO3)C(=O)C(=O)N1CCCn1ccnc1", "note": "(configuration not stated)", "inhibition": "5.32% (inactive)"},
      {"compound": "COCc1cc(CN2CCN(C)CC2)c(O)c2ncccc12", "inhibition": "4.48% (inactive)"},
      {"compound": "O=c1oc2ccccc2c(O)c1Cc1cc(Cl)c2cccnc2c1O", "inhibition": "10.9% (inactive)"},
      {"compound": "CCOC(=O)N1CCN(Cc2ccccc2Cl)CC1", "inhibition": "-4.15% (inactive)"},
      {"compound": "CCOC(=O)N1CCN(Cc2ccc(O)c3ncccc23)CC1", "inhibition": "1.82% (inactive)"},
      {"compound": "CN1CCN(Cc2cc(Cl)c3cccnc3c2OC(=O)c2cccs2)CC1", "inhibition": "-8.42% (inactive)"},
      {"compound": "O=c1c(CN2CCN(c3ccccn3)CC2)coc2ccccc12", "inhibition": "-1.82% (inactive)"},
      {"compound": "COc1ccc2nc(N(CCN(C)C)C(=O)c3ccc(C(=O)c4ccccc4)cc3)sc2c1", "inhibition": "-16% (inactive)"},
      {"compound": "Cc1ccccc1CSCC(Nc1ccc(C(=O)O)cc1[N+](=O)[O-])C(=O)O", "note": "(configuration not stated)", "inhibition": "-0.8% (inactive)"},
      {"compound": "CCc1nnc(NS(=O)(=O)c2ccc(N3C(=O)C4CC=C(Cl)CC4C3=O)cc2)s1", "note": "(configuration not stated)", "inhibition": "5.39% (inactive)"},
      {"compound": "c1ccc(CNc2nc3ccccc3[nH]2)cc1", "inhibition": "-2.74% (inactive)"},
      {"compound": "COc1ccc2nc(NCc3ccccc3)[nH]c2c1", "inhibition": "18.6% (inactive)"},
      {"compound": "Cc1cc([N+](=O)[O-])nn1CC(=O)N1CCOCC1", "inhibition": "12.6% (inactive)"},
      {"compound": "Fc1ccc(C[n+]2c(-c3ccccc3)cc(-c3ccccc3)cc2-c2ccccc2)cc1", "inhibition": "11.1% (inactive)"},
      {"compound": "c1ccc(-c2cc(-c3ccccc3)[n+](-c3ccccc3)c(-c3ccccc3)c2)cc1", "inhibition": "19.1% (inactive)"},
      {"compound": "Clc1ccc(C[n+]2c(-c3ccccc3)cc(-c3ccccc3)cc2-c2ccccc2)cc1", "inhibition": "16.5% (inactive)"},
      {"compound": "Cc1ccc(-c2cc(-c3ccccc3)cc(-c3ccccc3)[n+]2-c2ccccc2)cc1", "inhibition": "20.6% (inactive)"},
      {"compound": "CCC1CCCCN1C(=O)c1cc(COc2ccc(-n3cncn3)cc2)on1", "note": "(configuration not stated)", "inhibition": "-7.8% (inactive)"},
      {"compound": "CN(c1ccccc1C(=O)Nc1ccc(S(=O)(=O)N2CCCC2)cc1)S(C)(=O)=O", "inhibition": "9.12% (inactive)"}
    ]}
  ]
}
